In PubChem BioAssay (NCATS):
Unmarked numbers belong to inactive results. Inconclusive results are not listed. The source made the active and inactive calls. Unless noted, calls come from the whole dose curve; as a rule, active = well fitted curve in either direction with a large enough effect (not every such curve was filed as active); inconclusive = small, poorly fitted or top-dose-only effect, or another doubt; inactive = flat fitted curve, though single readings scatter.

Key:
[1] = AP1 Signaling Pathway (AID 357); details: ME-180 AP-1-bla reporter, EGF-induced, beta-lactamase ratio, 5 h; at 17.2 µM (top of the series) unless noted; note: % is set by controls: 0 for no effect and ±100 for the full control effect
Outline: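 ME-180 cells with beta-lactamase reporter under AP-1 response element, stimulated with EC50 EGF; compounds tested in titration series, 5 h at 37 °C. CCF4 substrate added 2.5 h at room temperature; 460/530 nm emission ratio gave %activity and AC50.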

[2] = Stat Signaling Pathway (AID 446); details: ME-180 SIE beta-lactamase reporter, IL-6 stimulated, 5 h; at 17.2 µM (top of the series) unless noted;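 note: ME-180 cervical cancer cells given 40 pM IL-6 alongside compound; SIE-controlled beta-lactamase reporter measured as 460/530 nm FRET emission ratio; % is set by controls: 0 for no effect and ±100 for the full control effect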
Outline: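 Normalization used AC90 stimulation (300 pM IL-6) and AC90 inhibition (125 nM pan-JAK inhibitor at 40 pM IL-6). The underlying signal is SIE-driven beta-lactamase in ME-180 cells after 5 h IL-6 exposure with compound.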

[3] = biological target: Glucocorticoid receptor (Homo sapiens) (UniProt P04150); assay: GR-GFP Redistribution (AID 450;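 active = compounds whose dose series gives a full or clear partial fitted curve of increased nuclear translocation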; note: potency is the fitted concentration of half-maximal effect)
[4] = NFAT Signaling Pathway (AID 444); details: Jurkat NFAT-bla M1, carbachol, beta-lactamase ratio, 5 h; at 17.2 µM (top of the series) unless noted;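 note: carbachol stimulus at about its EC50 of 1 µM final; % is set by controls: 0 for no effect and ±100 for the full control effect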
Outline: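 Jurkat cells with NFAT-driven β-lactamase reporter and co-expressed M1 receptor, stimulated with carbachol (final 1 uM, ~EC50), compound titration, 5 h at 37 °C. CCF4 loaded 1 h at RT; 460/530 nm ratio gave %activity and AC50.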

[5] = qHTS Assay for Identification of Small Molecule Agonists for Hypoxia Response Element Signaling Pathway (AID 914; active = well fitted activation curve with a large enough effect in the signal ratio, with a control signal flat, not every such curve was filed as active; the % refers to the signal ratio; note: potency is the fitted concentration of half-maximal effect); details: ME-180 (cervical carcinoma) HRE-bla reporter, beta-lactamase ratio, CoCl2, 17 h; activation: stronger effect = higher value
Outline: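 Cells were plated overnight, pin-dosed with compound in a titration series, co-stimulated with EC50 CoCl2 and incubated 17 hours at 37 degrees Celsius. CCF4 substrate was then loaded, and AC50 values came from the 460nm/530nm ratio.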

Glucocorticoid receptor (Homo sapiens), sequence (P04150 whole entry, looked up): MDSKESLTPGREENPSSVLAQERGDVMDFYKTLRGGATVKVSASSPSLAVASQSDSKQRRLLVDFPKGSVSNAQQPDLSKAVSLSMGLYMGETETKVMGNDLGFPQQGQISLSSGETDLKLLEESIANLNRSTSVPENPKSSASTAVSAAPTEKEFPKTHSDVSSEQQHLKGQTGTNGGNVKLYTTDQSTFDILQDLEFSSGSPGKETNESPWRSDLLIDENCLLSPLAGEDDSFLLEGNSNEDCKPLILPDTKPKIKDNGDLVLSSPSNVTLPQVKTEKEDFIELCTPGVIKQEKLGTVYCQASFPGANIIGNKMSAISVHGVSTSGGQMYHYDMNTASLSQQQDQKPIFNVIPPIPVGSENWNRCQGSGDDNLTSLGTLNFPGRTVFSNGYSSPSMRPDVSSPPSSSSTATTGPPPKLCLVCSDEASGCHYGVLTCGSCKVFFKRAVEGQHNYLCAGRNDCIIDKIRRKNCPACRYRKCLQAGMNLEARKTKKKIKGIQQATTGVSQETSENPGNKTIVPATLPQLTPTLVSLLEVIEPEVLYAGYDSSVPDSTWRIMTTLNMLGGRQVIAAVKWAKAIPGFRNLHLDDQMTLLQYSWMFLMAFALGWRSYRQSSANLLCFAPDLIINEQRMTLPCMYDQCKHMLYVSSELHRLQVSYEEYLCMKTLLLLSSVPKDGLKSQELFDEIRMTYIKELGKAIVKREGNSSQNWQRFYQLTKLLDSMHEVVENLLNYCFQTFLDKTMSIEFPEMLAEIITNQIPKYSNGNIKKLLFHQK

With `CCc1cc(=O)oc2c(CN3CCCC3)c(O)c(Cl)cc12` the activity change, negative = inhibition [1] was 12.3%, the activity, negative = inhibition [2] was 4.15% and the Potency [3] was > 20.6 µM.

With `CCSc1nc2sc3c(c2c(=O)n1C1CCCCC1)CCN(C)C3` the activity change, negative = inhibition [1] was 4.46%, the activity, negative = inhibition [2] was 24.3% and the Potency [3] was > 20.6 µM.

With `OCCN(CCO)c1ncnc2c1sc1nc(N3CCOCC3)c3c(c12)CCCC3` the activity change, negative = inhibition [1] was -27.6%, the activity, negative = inhibition [2] was -21.5% and the Potency [3] was > 20.6 µM.

In the case of `CC(C)Cn1nc(NC(=O)C(C)(C)C)c2cc3ccccc3nc21`, the activity change, negative = inhibition [1] is reported as -20.3%, the activity, negative = inhibition [2] is reported as -6.46% and the Potency [3] is reported as > 20.6 µM.

For `N#CC(C(=O)NC1CCCCC1)c1nc2ccccc2nc1N1CCN(c2ccccc2F)CC1` (centres undefined), the activity change, negative = inhibition [1] was -12.2%, the activity, negative = inhibition [2] was -5.87% and the Potency [3] was > 20.6 µM.

With `Cc1ccc(CNC(=O)c2cc3c(=O)n4ccccc4nc3n(CC3CCCO3)c2=N)cc1` (centres undefined) the activity change, negative = inhibition [1] was 20.6%, the activity change, negative = inhibition [4] was 21.8% and the Potency [3] was > 20.6 µM. The Potency [5] was 7.94 µM (active).

With `CC(C)c1nc(NCCN2CCOCC2)c(C#N)c2c1COC(C)(C)C2` the activity change, negative = inhibition [1] was -27%, the activity, negative = inhibition [2] was -1.06% and the Potency [3] was > 20.6 µM.

With `COc1cccc(CNc2ncc(Br)cc2Br)c1O` the activity change, negative = inhibition [1] was -6.72%, the activity, negative = inhibition [2] was -21.8% and the Potency [3] was > 20.6 µM.

`CCN1CCc2c(C#N)c(N3CCOCC3)nc(NCc3ccccc3)c2C1` showed an activity change, negative = inhibition [1] of 1.6% and an activity, negative = inhibition [2] of 1.47%.

With `Cc1nc(/N=C(\N)Nc2ccccc2)nc2ccccc12` the activity change, negative = inhibition [1] was -14.5%, the activity, negative = inhibition [2] was -26.3% and the Potency [3] was > 20.6 µM.

With `COc1ccc(C2/C(=C(\O)c3ccc4c(c3)OCCO4)C(=O)C(=O)N2CCCN(C)C)cc1` (centres undefined) the activity change, negative = inhibition [1] was 8.31%, the activity, negative = inhibition [2] was 2.89% and the Potency [3] was > 20.6 µM.

In the case of `COc1cccc(C(=O)OC2CCCN(C)C2)c1` (centres undefined), the activity change, negative = inhibition [1] is reported as -4.26%, the activity, negative = inhibition [2] is reported as 4.49% and the Potency [3] is reported as > 20.6 µM.

In the case of `CCOC(=O)c1nc(N)c(C(=O)OCC)[nH]1`, the activity change, negative = inhibition [1] is reported as 8.92%, the activity, negative = inhibition [2] is reported as 6.9% and the Potency [3] is reported as > 20.6 µM.

In the case of `CC(C)Sc1nnc2n(CCc3ccccc3)c(=O)c3c4c(sc3n12)COC(C)(C)C4`, the activity change, negative = inhibition [1] is reported as -19.5%, the activity, negative = inhibition [2] is reported as -3.01% and the Potency [3] is reported as > 20.6 µM.

In the case of `Cc1ccccc1C(=O)c1ccc2c(c1)n(C)c(=O)n2C`, the activity change, negative = inhibition [1] is reported as 4.88%, the activity, negative = inhibition [2] is reported as -15.6% and the Potency [3] is reported as > 20.6 µM.

With `CCCOc1ccc(C(C)=O)cc1CSCCC#N` the activity change, negative = inhibition [1] was -12.7%, the activity, negative = inhibition [2] was 85.5% and the Potency [3] was > 20.6 µM.

For `COC(=O)CSc1nc2sc3c(c2c(=O)n1C1CCCCC1)CCN(C)C3`, the activity change, negative = inhibition [1] was -11.2%, the activity, negative = inhibition [2] was -5.31% and the Potency [3] was > 20.6 µM.

For `CC1(C)Cc2c(sc3c2C2=NCCN2C=N3)CO1`, the activity change, negative = inhibition [1] was 12.7%, the activity, negative = inhibition [2] was 1.72% and the Potency [3] was > 20.6 µM.

With `COc1cc(-c2nn3c(-c4cccnc4)nnc3s2)cc(OC)c1OC` the activity change, negative = inhibition [1] was -0.374%, the activity, negative = inhibition [2] was -7.44% and the Potency [3] was > 20.6 µM.

With `CCOC(=O)C(O)(C1C(=O)CC(C)(C)CC1=O)C(F)(F)F` (centres undefined) the activity change, negative = inhibition [1] was 10.7%, the activity change, negative = inhibition [4] was 7.75% and the Potency [5] was 10 µM (active).

With `CC(C)C1=C2OC(N)=C(C#N)C(C#N)=C2C(C)CC1` (centres undefined) the activity change, negative = inhibition [1] was -2.44%, the activity, negative = inhibition [2] was 5.25% and the Potency [3] was > 20.6 µM.

For `Cc1ccc(-c2ccc(/C=N/c3ncn[nH]3)o2)cc1Cl`, the activity change, negative = inhibition [1] was 1.81% and the activity, negative = inhibition [2] was -7.79%.

For `CC(C)(C)OC(=O)NCCC(=O)Oc1ccc2ccc(=O)oc2c1`, the activity change, negative = inhibition [1] was 16.1%, the activity, negative = inhibition [2] was 12.7% and the Potency [3] was > 20.6 µM.

With `Cc1ccc(-n2c(=O)c3c4c(sc3n3c(C)nnc23)COC(C(C)C)C4)cc1` (centres undefined) the activity change, negative = inhibition [1] was -7.34%, the activity, negative = inhibition [2] was -0.5% and the Potency [3] was > 20.6 µM.

`COc1ccccc1-c1nnc2n1N=C(c1ccc(O)c(O)c1)CS2` showed an activity change, negative = inhibition [1] of 10.7% and an activity, negative = inhibition [2] of -15.4%.

With `Cc1cccc(N(Cc2cc3ccccc3[nH]c2=O)C(=O)c2ccco2)c1C` the activity change, negative = inhibition [1] was -19.9%, the activity, negative = inhibition [2] was -17% and the Potency [3] was > 20.6 µM.

With `COc1ccc(CCn2c(=N)c(C(=O)NCc3ccco3)cc3c(=O)n4ccccc4nc32)cc1OC` the activity change, negative = inhibition [1] was -14.6%, the activity, negative = inhibition [2] was -2.08% and the Potency [3] was > 20.6 µM.

With `CC(C)C(=O)N1CCN(c2nc(-c3ccccc3)c3c(c2C#N)CCCC3)CC1` the activity change, negative = inhibition [1] was -14.8%, the activity, negative = inhibition [2] was -9.28% and the Potency [3] was > 20.6 µM.

For `CCCCCCn1c(SCCN2CCOCC2)nc2c1c(=O)[nH]c(=O)n2C`, the activity change, negative = inhibition [1] was -17.8%, the activity, negative = inhibition [2] was -0.329% and the Potency [3] was > 20.6 µM.

For `Cc1ccc(Cn2ncc3c(N4CCN(Cc5ccc(Cl)cc5)CC4)ncnc32)cc1`, the activity change, negative = inhibition [1] was -8.19%, the activity, negative = inhibition [2] was -14.5% and the Potency [3] was > 20.6 µM.

For `O=c1cc(-c2ccco2)nc(-c2cccs2)o1`, the activity change, negative = inhibition [1] was 6.68%, the activity, negative = inhibition [2] was 8.1% and the Potency [3] was > 20.6 µM.

With `CC1(C)CC(=O)C(C=NCCN2CCN(CCc3ccccc3)CC2)=C(O)C1` the activity change, negative = inhibition [1] was 2.91%, the activity, negative = inhibition [2] was -3.07% and the Potency [3] was > 20.6 µM.
